Compound in the test: Cc1cnc(Nc2ccc(OCCN3CCCC3)cc2)nc1Nc1cccc(S(=O)(=O)NC(C)(C)C)c1 [Fedratinib]
As to the kind of experiment: percent of DMSO control binding (KINOMEscan); higher = weaker binding / less inhibition; extreme values may be limits of the assay. The settings on record: concentration: 100 nM.
Sequence of UniProt P54646 (P54646 whole entry, looked up): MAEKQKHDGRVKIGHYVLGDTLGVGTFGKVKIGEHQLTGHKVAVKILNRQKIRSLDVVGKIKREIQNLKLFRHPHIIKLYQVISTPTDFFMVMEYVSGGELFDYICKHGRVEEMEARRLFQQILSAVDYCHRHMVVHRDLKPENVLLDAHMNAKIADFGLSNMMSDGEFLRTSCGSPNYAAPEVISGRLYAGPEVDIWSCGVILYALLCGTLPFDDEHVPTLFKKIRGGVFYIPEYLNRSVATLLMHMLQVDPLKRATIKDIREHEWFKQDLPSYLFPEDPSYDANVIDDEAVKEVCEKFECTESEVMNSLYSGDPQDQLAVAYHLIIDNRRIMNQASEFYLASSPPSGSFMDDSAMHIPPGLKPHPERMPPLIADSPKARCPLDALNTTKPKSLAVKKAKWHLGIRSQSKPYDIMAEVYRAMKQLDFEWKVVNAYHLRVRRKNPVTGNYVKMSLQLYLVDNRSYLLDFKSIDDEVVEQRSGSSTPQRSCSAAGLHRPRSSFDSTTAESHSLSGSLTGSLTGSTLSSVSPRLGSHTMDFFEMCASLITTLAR
Sequence of UniProt Q9P286 (Q9P286 whole entry, looked up): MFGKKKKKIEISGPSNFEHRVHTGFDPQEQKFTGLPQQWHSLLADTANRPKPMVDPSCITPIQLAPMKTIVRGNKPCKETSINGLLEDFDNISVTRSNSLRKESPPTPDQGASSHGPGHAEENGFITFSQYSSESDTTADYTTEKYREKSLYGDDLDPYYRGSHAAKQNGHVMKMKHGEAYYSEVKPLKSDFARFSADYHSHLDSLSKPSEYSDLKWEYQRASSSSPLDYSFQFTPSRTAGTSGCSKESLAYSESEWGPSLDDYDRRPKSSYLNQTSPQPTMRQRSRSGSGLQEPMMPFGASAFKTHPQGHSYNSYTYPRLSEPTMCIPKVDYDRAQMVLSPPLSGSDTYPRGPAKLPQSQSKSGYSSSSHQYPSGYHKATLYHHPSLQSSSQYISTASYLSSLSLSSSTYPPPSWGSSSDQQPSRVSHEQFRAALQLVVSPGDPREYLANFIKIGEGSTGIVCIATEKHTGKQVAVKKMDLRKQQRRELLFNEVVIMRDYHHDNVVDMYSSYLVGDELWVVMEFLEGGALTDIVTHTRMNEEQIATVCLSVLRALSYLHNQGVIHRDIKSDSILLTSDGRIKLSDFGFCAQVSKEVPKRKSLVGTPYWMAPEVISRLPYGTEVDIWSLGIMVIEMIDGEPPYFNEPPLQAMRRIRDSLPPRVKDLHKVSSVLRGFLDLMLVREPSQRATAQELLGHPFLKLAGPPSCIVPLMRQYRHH
Sequence of UniProt O76039 (O76039 whole entry): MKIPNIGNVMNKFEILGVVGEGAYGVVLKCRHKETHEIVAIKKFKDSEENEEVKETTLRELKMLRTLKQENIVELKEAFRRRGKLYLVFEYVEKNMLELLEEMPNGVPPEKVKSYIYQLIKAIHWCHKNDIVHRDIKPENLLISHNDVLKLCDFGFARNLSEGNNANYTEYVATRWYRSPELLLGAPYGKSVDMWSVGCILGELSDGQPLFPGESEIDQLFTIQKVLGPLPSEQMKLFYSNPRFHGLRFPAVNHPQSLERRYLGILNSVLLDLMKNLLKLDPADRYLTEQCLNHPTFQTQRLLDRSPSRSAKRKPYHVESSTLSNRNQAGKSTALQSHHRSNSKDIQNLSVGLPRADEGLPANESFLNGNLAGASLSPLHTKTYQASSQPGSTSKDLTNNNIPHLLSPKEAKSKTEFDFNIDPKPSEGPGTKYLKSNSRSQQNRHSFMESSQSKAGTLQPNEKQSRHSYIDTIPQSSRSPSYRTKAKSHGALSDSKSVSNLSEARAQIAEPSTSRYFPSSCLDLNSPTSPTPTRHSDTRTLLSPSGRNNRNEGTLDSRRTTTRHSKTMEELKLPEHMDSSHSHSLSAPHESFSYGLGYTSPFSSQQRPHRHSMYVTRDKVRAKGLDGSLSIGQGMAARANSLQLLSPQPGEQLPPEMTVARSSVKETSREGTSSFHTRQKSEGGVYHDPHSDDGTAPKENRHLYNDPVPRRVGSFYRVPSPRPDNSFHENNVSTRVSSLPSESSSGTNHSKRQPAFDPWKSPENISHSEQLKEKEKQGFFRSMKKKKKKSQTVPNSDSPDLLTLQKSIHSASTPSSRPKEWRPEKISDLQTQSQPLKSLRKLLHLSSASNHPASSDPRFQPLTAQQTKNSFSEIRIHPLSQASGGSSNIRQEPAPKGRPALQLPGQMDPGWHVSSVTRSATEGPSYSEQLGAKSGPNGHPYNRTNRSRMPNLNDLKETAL
Sequence of UniProt Q16584 (Q16584 whole entry, looked up): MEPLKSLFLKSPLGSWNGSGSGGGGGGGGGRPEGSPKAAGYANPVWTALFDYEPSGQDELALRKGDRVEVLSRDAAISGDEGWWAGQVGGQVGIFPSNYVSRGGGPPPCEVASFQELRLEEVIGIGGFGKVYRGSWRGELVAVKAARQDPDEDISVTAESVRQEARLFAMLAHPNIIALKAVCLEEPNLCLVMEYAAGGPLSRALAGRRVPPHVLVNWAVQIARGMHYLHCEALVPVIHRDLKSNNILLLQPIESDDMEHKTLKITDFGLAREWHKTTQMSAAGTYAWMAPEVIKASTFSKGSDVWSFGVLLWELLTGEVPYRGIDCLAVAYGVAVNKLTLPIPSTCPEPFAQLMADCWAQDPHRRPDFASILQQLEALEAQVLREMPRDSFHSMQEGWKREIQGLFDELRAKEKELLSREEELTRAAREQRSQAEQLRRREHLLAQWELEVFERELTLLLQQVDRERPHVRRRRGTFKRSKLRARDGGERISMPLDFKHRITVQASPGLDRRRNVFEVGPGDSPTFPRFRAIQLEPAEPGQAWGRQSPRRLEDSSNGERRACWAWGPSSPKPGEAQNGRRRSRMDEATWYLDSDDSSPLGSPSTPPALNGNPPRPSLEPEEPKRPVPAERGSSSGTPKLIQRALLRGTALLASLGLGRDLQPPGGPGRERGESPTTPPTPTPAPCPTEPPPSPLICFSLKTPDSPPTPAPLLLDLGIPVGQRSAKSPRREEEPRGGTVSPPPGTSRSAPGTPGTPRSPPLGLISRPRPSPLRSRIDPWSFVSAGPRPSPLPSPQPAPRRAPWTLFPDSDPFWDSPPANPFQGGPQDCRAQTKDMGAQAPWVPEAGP
Sequence of UniProt P08581 (P08581 whole entry M1250T, looked up): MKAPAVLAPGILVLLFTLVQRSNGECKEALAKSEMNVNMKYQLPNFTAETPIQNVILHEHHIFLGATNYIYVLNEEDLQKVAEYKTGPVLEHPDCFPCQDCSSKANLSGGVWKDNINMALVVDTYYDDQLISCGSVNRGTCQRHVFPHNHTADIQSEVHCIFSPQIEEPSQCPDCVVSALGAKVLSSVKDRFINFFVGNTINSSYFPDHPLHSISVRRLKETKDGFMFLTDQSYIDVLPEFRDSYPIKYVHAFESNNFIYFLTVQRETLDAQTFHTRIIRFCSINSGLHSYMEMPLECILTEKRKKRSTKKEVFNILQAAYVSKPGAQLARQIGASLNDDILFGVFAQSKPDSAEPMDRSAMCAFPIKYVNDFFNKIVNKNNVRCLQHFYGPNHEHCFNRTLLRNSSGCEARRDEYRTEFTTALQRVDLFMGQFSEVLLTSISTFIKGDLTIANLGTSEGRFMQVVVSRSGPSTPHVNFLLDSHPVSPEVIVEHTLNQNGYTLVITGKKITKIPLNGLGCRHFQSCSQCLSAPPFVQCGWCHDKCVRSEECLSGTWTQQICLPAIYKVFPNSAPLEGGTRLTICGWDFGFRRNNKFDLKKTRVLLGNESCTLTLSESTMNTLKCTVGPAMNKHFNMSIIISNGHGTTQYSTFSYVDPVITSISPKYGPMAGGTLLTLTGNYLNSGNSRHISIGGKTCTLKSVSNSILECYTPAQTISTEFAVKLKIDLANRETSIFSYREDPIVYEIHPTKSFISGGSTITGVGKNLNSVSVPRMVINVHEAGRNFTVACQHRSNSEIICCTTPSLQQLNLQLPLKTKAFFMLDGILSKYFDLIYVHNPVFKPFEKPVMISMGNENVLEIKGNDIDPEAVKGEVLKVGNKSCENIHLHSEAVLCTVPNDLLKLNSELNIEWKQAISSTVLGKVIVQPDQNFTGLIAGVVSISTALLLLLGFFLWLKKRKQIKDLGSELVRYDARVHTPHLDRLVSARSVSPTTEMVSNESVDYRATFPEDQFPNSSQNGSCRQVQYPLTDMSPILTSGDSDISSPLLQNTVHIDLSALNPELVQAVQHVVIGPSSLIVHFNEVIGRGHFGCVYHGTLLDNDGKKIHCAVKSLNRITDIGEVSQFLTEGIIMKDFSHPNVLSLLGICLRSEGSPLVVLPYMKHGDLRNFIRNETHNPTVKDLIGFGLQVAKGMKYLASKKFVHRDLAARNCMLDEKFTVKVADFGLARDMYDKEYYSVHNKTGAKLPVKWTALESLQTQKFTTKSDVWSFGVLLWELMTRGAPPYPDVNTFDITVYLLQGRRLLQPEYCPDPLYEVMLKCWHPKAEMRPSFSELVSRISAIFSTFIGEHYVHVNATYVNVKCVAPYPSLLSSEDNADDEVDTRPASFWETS
Sequence of UniProt P0C1S8 (P0C1S8 whole entry, looked up): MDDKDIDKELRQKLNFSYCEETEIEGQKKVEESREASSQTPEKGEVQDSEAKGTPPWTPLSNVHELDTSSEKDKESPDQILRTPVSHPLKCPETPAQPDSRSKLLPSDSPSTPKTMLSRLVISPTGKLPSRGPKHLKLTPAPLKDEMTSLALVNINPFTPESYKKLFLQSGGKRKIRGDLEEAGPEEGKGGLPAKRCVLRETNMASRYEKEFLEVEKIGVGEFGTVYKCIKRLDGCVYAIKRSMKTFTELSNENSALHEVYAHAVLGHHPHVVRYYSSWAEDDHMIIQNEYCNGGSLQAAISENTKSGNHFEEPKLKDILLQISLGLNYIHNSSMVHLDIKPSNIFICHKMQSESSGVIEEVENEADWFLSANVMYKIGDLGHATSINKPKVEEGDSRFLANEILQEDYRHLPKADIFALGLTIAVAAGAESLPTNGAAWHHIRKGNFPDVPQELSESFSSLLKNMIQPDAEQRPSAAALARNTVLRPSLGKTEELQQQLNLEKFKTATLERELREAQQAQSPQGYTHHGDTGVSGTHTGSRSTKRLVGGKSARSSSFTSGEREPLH
As for p38-alpha (UniProt Q16539), the “percent of DMSO control binding” value turned out to be 78%.
To TNNI3K (UniProt Q59H18) belongs 97%; to PFTAIRE2 (UniProt Q96Q40), 100%; to PIP5K1C (UniProt O60331), 100%.
To MLK3 (UniProt Q16584) belongs 100%.
Turning to IGF1R (UniProt P08069), the “percent of DMSO control binding” value was 100%.
To EPHB4 (UniProt P54760) belongs 100%.
To STK36 (UniProt Q9NRP7) belongs 100%; to LRRK2(G2019S) (UniProt Q5S007), 76%; to MAP3K3 (UniProt Q99759), 78%.
To PAK4 (UniProt O96013) belongs 100%; to AMPK-alpha2 (UniProt P54646), 100%; to PFTK1 (UniProt O94921), 100%.
As for DDR1 (UniProt Q08345), the “percent of DMSO control binding” value came out at 100%.
For PKNB(M.tuberculosis) the value was 61%; for WEE2 (UniProt P0C1S8), 100%.
With FGFR3(G697C) (UniProt P22607), the “percent of DMSO control binding” value is 78%.
To MUSK (UniProt O15146) belongs 96%.
For the target “RSK1(Kin.Dom.1-N-terminal) (UniProt Q15418)”, the “percent of DMSO control binding” value came to 89%.
For TTK (UniProt P33981) the value was 75%; for MEK1 (UniProt Q02750), 62%; for PKN1 (UniProt Q16512), 100%.
Regarding MET(M1250T) (UniProt P08581), the “percent of DMSO control binding” value amounted to 94%.
For NEK5 (UniProt Q6P3R8) the value was 94%.
For BRAF(V600E) the value was 95%; for ROS1 (UniProt P08922), 88%.
For VRK2 (UniProt Q86Y07) the value was 63%; for RAF1 (UniProt P04049), 85%.
With BIKE (UniProt Q9NSY1), the “percent of DMSO control binding” value was found to be 7.4%.
For DAPK2 (UniProt Q9UIK4) the value was 16%; for “TYK2(JH1domain-catalytic) (UniProt P29597)”, 8.8%; for CDKL5 (UniProt O76039), 91%.
On to SgK110 (UniProt P0C264), for which the “percent of DMSO control binding” value was 100%.
For “RPS6KA4(Kin.Dom.1-N-terminal) (UniProt O75676)” the value was 100%; for PFPK5(P.falciparum), 100%.
To CDKL2 (UniProt Q92772) belongs 100%; to PAK7 (UniProt Q9P286), 100%; to EGFR(E746-A750del) (UniProt P00533), 99%.
